Among all 310,000 compounds or so, about 14,000 (4.5%) showed an effect of 50% or more. The effect is printed as a negative number. What follows is part of a selection rich in strong results, with near analogues and random picks from the rest.
Target: human ether-à-go-go-related gene (hERG) potassium channel (human, UniProt Q12809)
Experiment: primary screen, population patch clamp on CHO cells stably expressing hERG; higher = less effect of the substance
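Further: peak tail current of the secondary pulse compared with the same well before compound.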

human ether-à-go-go-related gene (hERG) potassium channel, sequence (Q12809 whole entry, looked up): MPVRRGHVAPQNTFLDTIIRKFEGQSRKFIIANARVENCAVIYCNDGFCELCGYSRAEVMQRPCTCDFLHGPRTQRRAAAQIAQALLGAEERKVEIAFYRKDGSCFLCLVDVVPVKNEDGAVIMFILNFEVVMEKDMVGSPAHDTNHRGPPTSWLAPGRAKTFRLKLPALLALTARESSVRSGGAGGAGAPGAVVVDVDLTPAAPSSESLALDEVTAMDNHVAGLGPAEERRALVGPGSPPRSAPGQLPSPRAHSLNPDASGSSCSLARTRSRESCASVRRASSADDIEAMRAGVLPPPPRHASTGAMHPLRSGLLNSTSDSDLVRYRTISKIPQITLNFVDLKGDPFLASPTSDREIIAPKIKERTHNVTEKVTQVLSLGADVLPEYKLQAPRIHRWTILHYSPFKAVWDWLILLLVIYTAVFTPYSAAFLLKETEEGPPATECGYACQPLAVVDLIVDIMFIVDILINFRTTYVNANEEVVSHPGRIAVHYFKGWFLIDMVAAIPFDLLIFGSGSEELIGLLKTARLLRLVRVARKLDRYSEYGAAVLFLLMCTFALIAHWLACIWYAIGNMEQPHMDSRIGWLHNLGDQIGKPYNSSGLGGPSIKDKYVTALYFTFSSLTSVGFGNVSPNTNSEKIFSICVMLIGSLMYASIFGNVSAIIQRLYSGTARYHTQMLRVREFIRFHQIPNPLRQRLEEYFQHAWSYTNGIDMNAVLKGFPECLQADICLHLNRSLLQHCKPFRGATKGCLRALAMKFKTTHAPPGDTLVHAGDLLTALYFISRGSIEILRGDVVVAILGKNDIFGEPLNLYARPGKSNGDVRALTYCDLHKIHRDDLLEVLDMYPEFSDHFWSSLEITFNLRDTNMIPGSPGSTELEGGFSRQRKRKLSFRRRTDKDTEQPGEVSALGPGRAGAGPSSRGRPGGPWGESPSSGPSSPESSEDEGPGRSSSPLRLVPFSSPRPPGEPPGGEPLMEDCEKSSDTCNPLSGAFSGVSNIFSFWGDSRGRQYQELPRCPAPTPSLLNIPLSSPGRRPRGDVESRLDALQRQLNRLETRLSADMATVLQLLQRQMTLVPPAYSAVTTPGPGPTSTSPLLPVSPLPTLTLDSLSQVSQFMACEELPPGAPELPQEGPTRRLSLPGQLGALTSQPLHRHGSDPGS

| SMILES | hERG current change (%, negative = inhibition) at 10uM [%] |
| --- | --- |
| Cc1nc2ncnn2c(N2CCN(S(=O)(=O)c3ccc(Br)cc3)CC2)c1C | -20.7 |
| C/C(=C1/SC(=S)N(CCC(=O)O)C1=O)c1ccc(O)cc1 | 9.74 |
| Cc1cc(C)nc(/N=C(\N)Nc2ccccc2-c2ccccc2)n1 | -43.2 |
| CCOc1cc(C(=O)Nc2ccc3c4c(cccc24)C(=O)N3CC)cc(OCC)c1OCC | -5.15 |
| O=C1N(Cc2cccc(Cl)c2)C[C@@H]2C[C@@H](c3cccn3-c3ccccn3)N3CCC[C@@]123 | -73.5 |
| COC(=O)/C(=C\Nc1ccc(Cl)cc1Cl)NC(=O)c1ccc(OC)cc1 | 5.27 |
| Cc1nn(C)c2c(=O)c(=O)c2n(C)[nH]1 | 18 |
| Cc1cc(C)nc(-n2nc(C)cc2NC(=O)CN2CCC(C)CC2)n1 | -65.6 |
| Cn1c(-c2ccc(F)cc2)cnc1NCc1ccc(C#N)cc1 | -73.7 |
| COc1ccccc1N1CCN(C(=O)CCCn2c(=O)[nH]c3ccsc3c2=O)CC1 | 4.33 |
| CCCCN(CC)CCCNC(=O)C1c2ccccc2C(=O)N(C)C1c1cn(C)c2ccccc12 (stereo not drawn) | -72.7 |
| COc1ccc(CNc2ncc(-c3ccccc3)n2C)c(OC)c1OC.O=C(O)C(=O)O | -44.1 |
| CC(C(=O)Nc1ccc(Cl)cc1Cl)N1CC=C(c2ccccc2)CC1 (stereo not drawn) | -28.1 |
| Cc1ccccc1C(=O)Nc1cc(S(=O)(=O)N2CCCCC2)ccc1N1CCN(C)CC1 | -37.4 |
| Cc1ccc(S(=O)(=O)N/N=C/c2ccccc2O)cc1 | 12.9 |
| C[C@@H](NC(=O)c1nc[nH]c1C(=O)NCc1ccc(CNC(=O)OC(C)(C)C)cc1)c1ccccc1 | 6.47 |
| CCOC(=O)c1c(NC(=O)COC(=O)Cc2n[nH]c(=O)c3ccccc23)sc(C(=O)N(C)C)c1C | -2.24 |
| O=C(Nc1ccc(F)cc1)N1CCN(C/C=C/c2ccccc2)CC1 | -68.6 |
| Cc1cccc(OCC(=O)Nc2ccccc2N2CCN(C)CC2)c1 | -51.2 |
| Cc1ccc(CN2C(=O)S/C(=C\c3ccccc3OCC(=O)O)C2=O)cc1 | 1.61 |
| CC1CCCCC1NC(=O)CC1Oc2ccccc2NC1=O (stereo not drawn) | 0.244 |
| CCOC(=O)N1CCN(C(=O)c2cnc3n(c2=O)CCS3)CC1 | 7.34 |
| Nc1cc[n+](CC(=O)c2ccc3c(c2)OCCO3)cc1.[Br-] | -0.154 |
| O=C(NCC(=O)N1CCCCCC1)c1ccc(OC(F)F)cc1 | -11.3 |
